Most compounds without a hit are left out; they make up all but 2.8% or so of the library.
Mito fusion yeast – inhibitors of mitochondrial division or activators of mitochondrial fusion; S. cerevisiae fusion-defective mutant growth rescue, CellTiterGlo 48 h; Potency, µM (titrated, usually from 46.1 µM), usual class: activators; hit rate 0.23% among 320,000; note: nearly all actives have a fitted effect of over 45% in size
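Read-out: ATP-based luminescence (CellTiterGlo, 10 min ambient) reporting growth of fusion-defective ts yeast after 48 hours at 37C on glycerol/ethanol YPEG medium in the presence of compound.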
HEK293 tox – cytotoxic in the GLP-1 receptor inverse agonist counter-screen; HEK293 cAMP-luciferase reporter cells, luminescence, 24 h; Potency, µM (series often up to 38.3 µM), usual class: inhibitors; hit rate 0.13% among 410,000; AID 624418;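 note: loss of luciferase light is scored as toxicity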
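Luminescence readout: signal drop marks cytotoxicity. Plated cells grew 12 h at 37 °C, 5% CO2, received 23 nL compound for 24 h, then got luciferase reagent, read after 12 min at RT.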
GLP1R inv ag – GLP-1 receptor (human) inverse agonism; P43220; HEK293 GLP-1R CRE-luciferase, luminescence, 24 h; GLP-1R form is constitutively active; Potency, µM (titrated, usually from 38.3 µM), hits mostly inhibitors; hit rate 1.6% among 410,000; AID 624417; note: nearly all actives have a fitted effect of over 55% in size
Target sequence (P43220 whole entry, looked up): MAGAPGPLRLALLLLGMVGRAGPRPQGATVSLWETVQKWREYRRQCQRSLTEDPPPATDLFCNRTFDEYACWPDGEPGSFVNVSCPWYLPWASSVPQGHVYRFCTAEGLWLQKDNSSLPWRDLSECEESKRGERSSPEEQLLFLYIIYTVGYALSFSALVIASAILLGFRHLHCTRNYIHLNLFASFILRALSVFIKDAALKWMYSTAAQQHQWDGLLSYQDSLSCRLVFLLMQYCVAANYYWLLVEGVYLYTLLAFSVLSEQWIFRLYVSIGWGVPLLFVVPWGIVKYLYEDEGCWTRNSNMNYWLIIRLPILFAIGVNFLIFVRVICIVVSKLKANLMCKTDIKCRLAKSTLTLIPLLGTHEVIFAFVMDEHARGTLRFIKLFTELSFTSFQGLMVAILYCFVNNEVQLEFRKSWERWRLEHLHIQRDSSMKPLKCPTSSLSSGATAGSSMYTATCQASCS
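qHTS in 1536-well format: reporter HEK293 cells expressing constitutive GLP-1R activity in DMEM + 10% Nu serum, 24 hr with compounds at 37 deg C, luminescence read after 12 min with detection reagent.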
BRCA1 expr up – BRCA1 expression activation. AID 624202. hit rate 1.1% among 380,000. MCF7-BRCA1-FFLuc reporter, luminescence, 48 h; response scale: scaled: vehicle 0%, 10 µM genistein 100%. Potency, µM (series often up to 46.1 µM), hits mostly activators; note: nearly all actives have a fitted effect of over 80% in size
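Luminescence from a BRCA1-driven firefly luciferase in MCF7 cells was read after 48 h compound exposure at 37 C. Data normalized against DMSO and a 10microM genistein activation control, then curve-fitted across the titration.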
GLP-1R agonist – activates the human GLP-1 receptor; P43220; HEK293 GLP-1R CRE-luciferase, luminescence, 4-6 h; cells express a hypersensitive GLP-1R form; Potency, µM (doses to about 45.6 µM), actives largely listed as activators; hit rate 0.007% among 380,000; AID 624172
Of the large screens only hits and unclear results are named; the others gave an inactive call. Calls come from the whole dose curve; as a rule, active = well fitted curve in the direction sought with a large enough effect; inconclusive = small, poorly fitted or top-dose-only effect, or another doubt; inactive = no such curve, though single readings can be large; an effect the other way counts as inactive or inconclusive.

Cc1ccc(NS(=O)(=O)c2cccc(C(=O)NC3CCN(Cc4ccccc4)CC3)c2)c(C)c1	HEK293 tox 11µM, GLP1R inv ag inconclusive (no result: Mito fusion yeast)
O=C(O)c1ccc2noc(-c3ccccc3)c2c1	BRCA1 expr up 4µM
N#Cc1ccccc1NC(=O)c1ccc2c(Cl)c3c(nc2c1)CCCC3	BRCA1 expr up 6.31µM
Nc1nc(COc2ccc3ccccc3c2)cs1	BRCA1 expr up 6.3µM
COC(=O)c1ccc(/C=N/NC(=O)c2cccc(F)c2)cc1	BRCA1 expr up 10µM
CCCN1C/C(=C/c2cccc([N+](=O)[O-])c2)C(=O)/C(=C/c2cccc([N+](=O)[O-])c2)C1	GLP1R inv ag inconclusive
O=C(c1ccc2ccccc2c1)C1CCCN(C(=O)c2cccnc2)C1 (configuration not stated)	none
Cc1c(Cl)cccc1NC(c1ccc(F)cc1)c1nnc(-c2ccccc2)o1 (configuration not stated)	GLP1R inv ag 8.9µM (no result: Mito fusion yeast, BRCA1 expr up, GLP-1R agonist)
Cc1cc(Br)cn2c(Cc3ccccc3)c(-c3cccc(Br)c3)nc12	GLP1R inv ag inconclusive (no result: Mito fusion yeast)
Cc1ccn2c(Cc3ccccc3)c(-c3ccc(Br)cc3)nc2c1	GLP1R inv ag inconclusive, BRCA1 expr up inconclusive (no result: Mito fusion yeast)
CC(C)CC(N)c1cn([C@@H](CCC(=O)O)C(=O)N2CCNCC2)nn1 (some centres not stated)	none
Cc1cc(NCCCN)nc(-c2ccccc2O)n1	GLP1R inv ag 10µM, BRCA1 expr up 3.5µM
CCCCn1nc(-c2ccccc2)c2nc3ccccc3nc21	none (no result: HEK293 tox, GLP1R inv ag, BRCA1 expr up, GLP-1R agonist)
COc1cc(/C=C2/C(=O)c3cccc([N+](=O)[O-])c3C2=O)c(Br)cc1O	HEK293 tox inconclusive, GLP1R inv ag 10µM
CN1CCN(CCCOc2ccc(-c3ccccc3)cc2)CC1	HEK293 tox inconclusive, GLP1R inv ag inconclusive, BRCA1 expr up inconclusive
CCCCn1c(N)c(N(CCOC)C(=O)C2CC(=O)N(Cc3ccc(C)cc3)C2)c(=O)[nH]c1=O (configuration not stated)	none
C=CCn1c(NC(=O)c2ccc(Br)o2)c(S(=O)(=O)c2ccccc2)c2nc3ccccc3nc21	Mito fusion yeast 11µM, GLP1R inv ag inconclusive
O=C1[C@@H]2Cc3c([nH]c4ccccc34)C(c3cccc([N+](=O)[O-])c3)N2C(=O)CN1C1CCN(Cc2ccccc2)CC1 (some centres not stated)	none (no result: HEK293 tox, GLP1R inv ag, BRCA1 expr up, GLP-1R agonist)
CC(=O)Oc1ccc(C(=O)Nc2ccc(C3(C#N)CCCC3)cc2)cc1	GLP1R inv ag 2.2µM, BRCA1 expr up 10µM
CC(C)C[C@@H]1NC(=O)[C@H](Cc2ccccc2)N(C)C(=O)[C@H](C)NC(=O)c2ccccc2NC(=O)[C@H](Cc2ccc(O)cc2)N(C)C1=O	HEK293 tox inconclusive, GLP1R inv ag 10µM
Clc1ccc(-c2cc(COc3ccccc3)on2)cc1	BRCA1 expr up 10µM
COc1ccc(C2c3ccc4ccccc4c3Oc3ncn(CCCO)c(=N)c32)cc1OC (configuration not stated)	HEK293 tox inconclusive, GLP1R inv ag inconclusive, GLP-1R agonist inconclusive
COc1ccccc1C(=O)NCCSCc1c(F)cccc1Cl	GLP1R inv ag inconclusive
CCN(CC(=O)Nc1ccc(S(=O)(=O)N2CCCC2)cc1)Cc1ccccc1	GLP1R inv ag inconclusive
CC(C)(C)c1ccc(OCC(O)CN2CCN(C(=O)c3ccccc3)CC2)cc1 (configuration not stated)	GLP1R inv ag 10µM
CN(Cc1nccn1C)C(=O)c1ccc2nc(Cc3ccccc3F)oc2c1	BRCA1 expr up 13µM
Cc1ccc(-n2nc3c(=O)n(CC(=O)NCCCc4ccccc4)nc(C)c3c2C)cc1	GLP1R inv ag inconclusive
O=C1Cc2ccccc2Sc2ccc(O)cc21	Mito fusion yeast 14µM, GLP1R inv ag inconclusive
CCCCCCCCCCCCCCCC[N+](C)(C)CCl	HEK293 tox inconclusive, GLP1R inv ag 3.5µM (no result: Mito fusion yeast)
COc1ccccc1Oc1nc(-c2ccccc2)cc(C)c1S(C)(=O)=O	GLP1R inv ag inconclusive
CC(C(=O)Nc1ccc2c(c1)OCO2)N(C)CC(=O)Nc1ccc(Cl)cc1 (configuration not stated)	GLP1R inv ag inconclusive (no result: Mito fusion yeast)
CC(C)n1nnc(-c2ccc(OCc3ccccc3F)cc2)n1	GLP1R inv ag inconclusive, BRCA1 expr up 4.47µM
Cc1csc(NC(=O)Cc2ccccc2Cl)n1	GLP1R inv ag inconclusive, BRCA1 expr up 10µM
O=C(c1ccccc1)N1CCN(CC#Cc2ccccc2)CC1	BRCA1 expr up inconclusive
O=C1C(=C(c2ccccc2)c2ccccc2)Nc2ccccc21	HEK293 tox inconclusive, GLP1R inv ag 3.16µM
CC(C)N(Cc1nc(-c2ccccc2)no1)C(=O)c1ccc(Cl)cc1	GLP1R inv ag 11µM
O=C1ON=C(c2ccccc2)/C1=C/c1ccc(OS(=O)(=O)c2ccccc2)cc1	none
CC(C)(C)C(=O)/C(=C/c1ccc(Cl)cc1)n1cncn1	GLP1R inv ag 3.98µM
NC(=O)C(c1ccc(F)cc1)c1ccc(C(=O)c2ccccc2)cc1 (configuration not stated)	GLP1R inv ag inconclusive
Cc1ccc(C2=NS(=O)(=O)N(C)C(C(=O)Nc3cc(C)n(CC(=O)N4CCCCC4)n3)=C2)cc1	none
O=C(COc1ccc2c(c1)CCC2)N1CCc2ccccc21	GLP1R inv ag inconclusive, BRCA1 expr up 10µM
CCN1C(C(=O)c2ccccc2)=C(OC(=O)c2ccccc2OC)c2ccccc2S1(=O)=O	HEK293 tox inconclusive, GLP1R inv ag 10µM (no result: Mito fusion yeast, BRCA1 expr up, GLP-1R agonist)
COc1ccc(C)cc1NC(=O)CN1CCCN(S(=O)(=O)c2ccc(Br)cc2)CC1	Mito fusion yeast 14µM, GLP1R inv ag inconclusive
CC(C)(C)c1ccc(OCCCNC2CCCC2)cc1	HEK293 tox inconclusive, GLP1R inv ag 10µM
O=C(CCNC(=O)c1ccccc1Cl)Nc1nc(-c2ccc(F)cc2)cs1	none
COc1ccc(COC(=O)c2ccc(Cl)c(S(=O)(=O)N3CC(C)OC(C)C3)c2)cc1 (configuration not stated)	GLP1R inv ag 8.9µM
CCCc1cc(C(=O)NCCc2ccccc2)no1	GLP1R inv ag inconclusive, BRCA1 expr up 4µM
COc1ccc(NC(=O)CC2C(=O)N(Cc3ccco3)C(=S)N2C(C)C)cc1 (configuration not stated)	GLP1R inv ag 10µM
COc1cccc(-n2cc(C(=O)Oc3ccc(F)cc3)c3ccccc3c2=O)c1	none (no result: Mito fusion yeast, BRCA1 expr up, GLP-1R agonist)

Compound activity as filed in PubChem.
